# According to PubChem BioAssay (NCI):
# The panel holds about 83,000 compounds, 20% with a hit somewhere; the sample as a whole holds those more often.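 The test compound was applied at a single concentration to cells in 96-well plates for 48 hours, and percent growth was recorded.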 A number with no mark means an inactive call. Activity calls are given as the source filed them. The calls were made as follows: active = growth percent below 10; inactive = the rest.
# Tested on: HL-60(TB) leukemia
# Assay: NCI-60 one-dose screen, 48 h (100 = growth as untreated, 0 = no growth, -100 = all killed)
# Conditions: 10 µM unless noted
row,SMILES,growth
1,COc1cccc(/C=C2\SC(=Nc3ccc(NC(C)=O)cc3)NC2=O)c1OC,101%
2,CCCC(NC(=O)OCc1ccccc1)C(=O)O (stereo not given),44.9%
3,CCOP(=O)(OCC)/C(=C\N1C(=O)CC(=O)NC1=S)C(=O)OC,103%
4,OC(c1ccccc1)C(NCc1ccccc1)c1ccccc1 (stereo not given),98.4%
5,CN(C)CCC(=O)C1CC1,93.9%
6,O=C1C(Nc2ccc(Cl)cc2)=C(I)C(=O)c2ncccc21,-45.8% (active)
7,CNC(=O)c1[nH]cc(-c2ccc(OC)cc2)c1-c1cc(OC)c2c(c1OC)OCO2,96.4%
8,NC(=O)N/N=C/c1ccc(Br)o1,95.8%
9,CN(CCCCCl)P(=O)(OCc1ccc([N+](=O)[O-])o1)C(F)(F)C[C@H](NC(=O)CNC(=O)c1ccc(N=[N+]=[N-])cc1)C(=O)NCCc1ccc(O)cc1 (stereo not given in full),62.6%
10,COc1ccc(/C=N/NC(=O)c2cccc3cc[nH]c23)cc1O,10.1%
11,CN1CCN(Cn2nc(-c3cc(Cl)cc(Cl)c3Cl)oc2=S)CC1,82%
12,COc1ccc2oc(=O)cc(-c3nc4ccc(N)cc4[nH]3)c2c1,101%
13,CCN(CC)C(=S)SSC(=S)N(CC)CC,73.7%
14,CCOC(=O)c1ccc(NC(=O)Nc2ncc(Cl)cc2Cl)cc1,95.5%
15,C=C(C)[C@@H]1CC[C@]2(C(=O)NC3CCCCC3)CC[C@]3(C)[C@H](CC[C@@H]4[C@@]5(C)CCCNC(C)(C)[C@@H]5CC[C@]43C)[C@@H]12,23.7%
